{"source": "PubChem BioAssay (EPA / NIEHS)", "note": "Several values for one entry are separate records, joined by “and”; a condition that tells them apart may be missing. Equal values may be shown once. The source holds several records for some structures; these can differ, active in one and inactive in another. Activity calls are given as the source filed them. Rule for the calls: active = hit-call score of the fitted dose curve at least 0.9, where 1 is the maximum; inactive = score below 0.9.", "data": [{"read-out": "Vascular cell adhesion molecule 1 (VCAM1), VCAM1 (gene 7412)", "experiment": "BSK_LPS_VCAM1: BioMAP Diversity Plus: LPS Assay for Vascular cell adhesion molecule 1 (VCAM1) Biomarker Activity (AID 2283086)", "conditions": "primary human HUVEC with PBMC; actives raise or lower the signal", "how_it_was_run": "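ELISA read-out of VCAM-1 at 24 h post-dosing in an LPS-driven HUVEC/PBMC primary human co-culture; gain or loss of signal fitted bidirectionally against DMSO baseline. Cytotoxicity tracked in parallel cultures by SRB total-protein staining.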", "values": [{"compound": "CNC(=S)S", "AC50": "12.4 µM (active)"}, {"compound": "CCNc1nc(Cl)nc(NCC)n1", "outcome": "inactive"}, {"compound": "COC(=O)C(C)Oc1ccc(Oc2ccc(Cl)cc2Cl)cc1", "note": "(stereo not given)", "outcome": "inactive"}, {"compound": "CCCN(CCC)c1c([N+](=O)[O-])cc(S(N)(=O)=O)cc1[N+](=O)[O-]", "AC50": "34.6 µM (active) [middle of 4 runs]"}, {"compound": "CCOC(=O)CC(SP(=S)(OC)OC)C(=O)OCC", "note": "(stereo not given)", "outcome": "inactive"}, {"compound": "Cc1ccc(-c2c(Cl)nc(C#N)n2S(=O)(=O)N(C)C)cc1", "AC50": "34 µM (active)"}, {"compound": "Oc1ccccc1-c1ccccc1", "outcome": "inactive"}, {"compound": "CO/C=C(/C(=O)OC)c1ccccc1Oc1cc(Oc2ccccc2C#N)ncn1", "AC50": "11 µM (active) and 8.26 µM (active) and 19.7 µM (active)", "outcome": "inactive"}, {"compound": "COc1cnc(OC)n2nc(NS(=O)(=O)c3c(OCC(F)F)cccc3C(F)(F)F)nc12", "outcome": "inactive"}, {"compound": "CCc1nn(C)c(C(=O)NCc2ccc(C(C)(C)C)cc2)c1Cl", "AC50": "19.4 µM (active)"}, {"compound": "N#CC(CCc1ccc(Cl)cc1)(Cn1cncn1)c1ccccc1", "note": "(stereo not given)", "outcome": "inactive"}, {"compound": "O=C(O)COc1nc(Cl)c(Cl)cc1Cl", "outcome": "inactive"}, {"compound": "C=CCC1=C(C)C(OC(=O)C2C(C=C(C)C)C2(C)C)CC1=O", "note": "(stereo not given)", "AC50": "31 µM (active) [middle of 4 runs]"}, {"compound": "N#Cc1cc(Br)c(O)c(Br)c1", "outcome": "inactive"}, {"compound": "O=C(O)c1nc(Cl)ccc1Cl", "outcome": "inactive"}, {"compound": "C#CCOS(=O)OC1CCCCC1Oc1ccc(C(C)(C)C)cc1", "note": "(stereo not given)", "AC50": "10.1 µM (active)"}, {"compound": "COC(=O)c1ccccc1C(=O)OC", "outcome": "inactive"}, {"compound": "COc1nc(NC(C)C)nc(NC(C)C)n1", "outcome": "inactive"}, {"compound": "CC1=C(C(=O)Nc2ccccc2)SCCO1", "outcome": "inactive"}, {"compound": "COP(=S)(OC)Oc1nc(Cl)c(Cl)cc1Cl", "AC50": "26.4 µM (active)"}, {"compound": "CN(C)C(=S)SSC(=S)N(C)C", "AC50": "24.6 µM (active)"}, {"compound": "CNC(=O)ON=CC(C)(C)SC", "outcome": "inactive"}, {"compound": "COC(=O)C=C(C)OP(=O)(OC)OC", "outcome": "inactive"}, {"compound": "O=C(Nc1ccccc1)Nc1ccnc(Cl)c1", "outcome": "inactive"}, {"compound": "CCCCNC(=O)OCC#CI", "AC50": "24.9 µM (active) and 27.1 µM (active)"}, {"compound": "CCOc1cc(Oc2ccc(C(F)(F)F)cc2Cl)ccc1[N+](=O)[O-]", "outcome": "inactive"}]}, {"read-out": "CD38, CD38 (gene 952)", "experiment": "BSK_SAg_CD38: BioMAP Diversity Plus: SAg Assay for CD38 Biomarker Activity (AID 2283087)", "conditions": "primary human HUVEC with PBMC; actives raise or lower the signal", "how_it_was_run": "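Measures CD38 on a human endothelial/PBMC co-culture driven by SEB and TSST-1, 24 h after compound exposure, using ELISA with fluorescence detection; DMSO defines baseline for bidirectional curve fitting.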", "values": [{"compound": "CCCN(CCC)c1c([N+](=O)[O-])cc(S(N)(=O)=O)cc1[N+](=O)[O-]", "AC50": "38.7 µM (active) [middle of 4 runs]"}, {"compound": "CO/C=C(/C(=O)OC)c1ccccc1Oc1cc(Oc2ccccc2C#N)ncn1", "AC50": "20 µM (active) [middle of 4 runs]"}, {"compound": "COc1cnc(OC)n2nc(NS(=O)(=O)c3c(OCC(F)F)cccc3C(F)(F)F)nc12", "outcome": "inactive"}, {"compound": "CCc1nn(C)c(C(=O)NCc2ccc(C(C)(C)C)cc2)c1Cl", "AC50": "15.8 µM (active)"}, {"compound": "C=CCC1=C(C)C(OC(=O)C2C(C=C(C)C)C2(C)C)CC1=O", "note": "(stereo not given)", "AC50": "30.5 µM (active) and 34.3 µM (active) and 31.6 µM (active)"}, {"compound": "N#Cc1cc(Br)c(O)c(Br)c1", "AC50": "31.2 µM (active)"}, {"compound": "C#CCOS(=O)OC1CCCCC1Oc1ccc(C(C)(C)C)cc1", "note": "(stereo not given)", "AC50": "5.43 µM (active)"}, {"compound": "COC(=O)c1ccccc1C(=O)OC", "outcome": "inactive"}, {"compound": "CC1=C(C(=O)Nc2ccccc2)SCCO1", "outcome": "inactive"}, {"compound": "CNC(=O)ON=CC(C)(C)SC", "outcome": "inactive"}, {"compound": "COC(=O)C=C(C)OP(=O)(OC)OC", "outcome": "inactive"}, {"compound": "O=C(Nc1ccccc1)Nc1ccnc(Cl)c1", "outcome": "inactive"}, {"compound": "CCOc1cc(Oc2ccc(C(F)(F)F)cc2Cl)ccc1[N+](=O)[O-]", "AC50": "8.23 µM (active)"}]}, {"read-out": "CD40, CD40 (gene 958)", "experiment": "BSK_SAg_CD40: BioMAP Diversity Plus: SAg Assay for CD40 Biomarker Activity (AID 2283088)", "conditions": "primary human HUVEC with PBMC; actives raise or lower the signal", "how_it_was_run": "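HUVEC plus PBMC co-culture, superantigen-activated, with CD40 read by ELISA 24 h after dosing. Curves fitted in both directions against DMSO. Overt cytotoxicity checked by parallel SRB total-protein staining.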", "values": [{"compound": "CNC(=S)S", "outcome": "inactive"}, {"compound": "CCNc1nc(Cl)nc(NCC)n1", "outcome": "inactive"}, {"compound": "CCOC(=O)CC(SP(=S)(OC)OC)C(=O)OCC", "note": "(stereo not given)", "outcome": "inactive"}, {"compound": "Cc1ccc(-c2c(Cl)nc(C#N)n2S(=O)(=O)N(C)C)cc1", "AC50": "20 µM (active)"}, {"compound": "Oc1ccccc1-c1ccccc1", "outcome": "inactive"}, {"compound": "CCc1nn(C)c(C(=O)NCc2ccc(C(C)(C)C)cc2)c1Cl", "AC50": "7.68 µM (active)"}, {"compound": "O=C(O)COc1nc(Cl)c(Cl)cc1Cl", "outcome": "inactive"}, {"compound": "O=C(O)c1nc(Cl)ccc1Cl", "outcome": "inactive"}, {"compound": "COc1nc(NC(C)C)nc(NC(C)C)n1", "outcome": "inactive"}, {"compound": "CC1=C(C(=O)Nc2ccccc2)SCCO1", "outcome": "inactive"}, {"compound": "COP(=S)(OC)Oc1nc(Cl)c(Cl)cc1Cl", "outcome": "inactive"}, {"compound": "CN(C)C(=S)SSC(=S)N(C)C", "AC50": "28 µM (active)"}, {"compound": "CNC(=O)ON=CC(C)(C)SC", "outcome": "inactive"}, {"compound": "COC(=O)C=C(C)OP(=O)(OC)OC", "outcome": "inactive"}]}, {"read-out": "CD69, CD69 (gene 969)", "experiment": "BSK_SAg_CD69: BioMAP Diversity Plus: SAg Assay for CD69 Biomarker Activity (AID 2283089);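 for AC50: cell surface CD69 protein quantified by ELISA with fluorescence detection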", "conditions": "primary human HUVEC with PBMC; actives raise or lower the signal", "how_it_was_run": "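Values derive from bidirectional fitting relative to DMSO vehicle. Cells: umbilical vein endothelium plus peripheral blood mononuclear cells, treated 24 h before fluorescent ELISA for CD69.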", "values": [{"compound": "CNC(=S)S", "outcome": "inactive"}, {"compound": "CCNc1nc(Cl)nc(NCC)n1", "outcome": "inactive"}, {"compound": "COC(=O)C(C)Oc1ccc(Oc2ccc(Cl)cc2Cl)cc1", "note": "(stereo not given)", "outcome": "inactive"}, {"compound": "CCCN(CCC)c1c([N+](=O)[O-])cc(S(N)(=O)=O)cc1[N+](=O)[O-]", "AC50": "32.6 µM (active) [middle of 4 runs]"}, {"compound": "CCOC(=O)CC(SP(=S)(OC)OC)C(=O)OCC", "note": "(stereo not given)", "outcome": "inactive"}, {"compound": "Cc1ccc(-c2c(Cl)nc(C#N)n2S(=O)(=O)N(C)C)cc1", "AC50": "13.9 µM (active)"}, {"compound": "Oc1ccccc1-c1ccccc1", "outcome": "inactive"}, {"compound": "CO/C=C(/C(=O)OC)c1ccccc1Oc1cc(Oc2ccccc2C#N)ncn1", "AC50": "12.3 µM (active) [middle of 4 runs]"}, {"compound": "COc1cnc(OC)n2nc(NS(=O)(=O)c3c(OCC(F)F)cccc3C(F)(F)F)nc12", "outcome": "inactive"}, {"compound": "CCc1nn(C)c(C(=O)NCc2ccc(C(C)(C)C)cc2)c1Cl", "AC50": "3.99 µM (active)"}, {"compound": "N#CC(CCc1ccc(Cl)cc1)(Cn1cncn1)c1ccccc1", "note": "(stereo not given)", "outcome": "inactive"}, {"compound": "O=C(O)COc1nc(Cl)c(Cl)cc1Cl", "outcome": "inactive"}, {"compound": "C=CCC1=C(C)C(OC(=O)C2C(C=C(C)C)C2(C)C)CC1=O", "note": "(stereo not given)", "AC50": "30.1 µM (active) [middle of 4 runs]"}, {"compound": "N#Cc1cc(Br)c(O)c(Br)c1", "AC50": "26.4 µM (active)"}, {"compound": "O=C(O)c1nc(Cl)ccc1Cl", "outcome": "inactive"}, {"compound": "C#CCOS(=O)OC1CCCCC1Oc1ccc(C(C)(C)C)cc1", "note": "(stereo not given)", "AC50": "5.11 µM (active)"}, {"compound": "COC(=O)c1ccccc1C(=O)OC", "outcome": "inactive"}, {"compound": "COc1nc(NC(C)C)nc(NC(C)C)n1", "outcome": "inactive"}, {"compound": "CC1=C(C(=O)Nc2ccccc2)SCCO1", "outcome": "inactive"}, {"compound": "COP(=S)(OC)Oc1nc(Cl)c(Cl)cc1Cl", "outcome": "inactive"}, {"compound": "CN(C)C(=S)SSC(=S)N(C)C", "AC50": "28.3 µM (active)"}, {"compound": "CNC(=O)ON=CC(C)(C)SC", "outcome": "inactive"}, {"compound": "COC(=O)C=C(C)OP(=O)(OC)OC", "outcome": "inactive"}, {"compound": "O=C(Nc1ccccc1)Nc1ccnc(Cl)c1", "AC50": "20 µM (active)"}, {"compound": "CCCCNC(=O)OCC#CI", "AC50": "21.9 µM (active) and 15.5 µM (active)"}, {"compound": "CCOc1cc(Oc2ccc(C(F)(F)F)cc2Cl)ccc1[N+](=O)[O-]", "outcome": "inactive"}]}]}
